Source: PubChem BioAssay
Where “and” joins values, the source holds several entries; their conditions need not be identical. Equal values may be shown once. Calls of active or inactive are those of the source. Cut-off read from the data, not from the text of the source, unless noted: active = inhibition above about 80%; inactive = the rest.

Key:
[1] = viability loss with induced miR-34 in A549 – imaging, A549 dox-inducible miR-34, nuclei and caspase counts, primary screen (AID 1347080;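 active = compounds whose cell count with miR-34 switched on is under 0.7 times the count with it off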); conditions: A549 miR-34 inducible, Hoechst nuclei count, 48 h
[2] = MELAS cybrid and Rieske KO viability enhancers – cell-based, MELAS cybrids, Rieske KO mouse fibroblasts, CellTiter-Glo, primary screen (AID 1508586;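 active = mean z-score across replicates of 1.96 or higher in either the MELAS or the Rieske mutant cell line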;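 note: z relative to plate mean and SD of compound and empty wells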); conditions: low glucose
[3] = growth inhibition, single agent or in combination, cell-based, chromothripsis tumors, cisplatin or BGB combos (AID 1671449); conditions: LFS_MB_P medulloblastoma cells;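 note: cells exposed for 96 hours; 0% = vehicle DMSO and 100% = killing by high DMSO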
[4] = growth inhibition, single agent and combos, cell-based, chromothripsis tumors, cisplatin or BGB combos (AID 1671450); conditions: HDN33 neuroblastoma cells, stronger effect = higher value;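 note: cells exposed to compound for four days; 0% = vehicle DMSO and 100% = cell killing by high DMSO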
[5] = growth inhibition, single agents and combos, ICB984, cell-based, cisplatin or BGB combos, synergistic combos for chromothripsis tumors (AID 1671451; call rule not given here;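 note: cells exposed for 96 hours before readout; 0% = vehicle DMSO and 100% = killing by high DMSO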); conditions: ICB984 medulloblastoma cells, drug combinations, stronger effect = higher value
[6] = growth inhibition, single agents and combos, LFS_MB_1R, cell-based, cisplatin or BGB combos, synergistic combos for chromothripsis tumors (AID 1671452); conditions: LFS_MB_1R medulloblastoma cells, stronger effect = higher value;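 note: cells exposed for 96 hours before readout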
[7] = growth inhibition, single agents and combos, HTB85, cell-based, BGB or cisplatin IC20 combos, synergistic combos for chromothripsis tumors (AID 1671453); conditions: HTB85 osteosarcoma cells, drug combinations, stronger effect = higher value;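 note: cells exposed for 96 hours before readout; 0% = vehicle DMSO and 100% = high DMSO killing control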
[8] = growth inhibition, single agents and combos, CRL2098, cell-based, BGB or cisplatin IC20 combos, synergistic combos for chromothripsis tumors (AID 1671454); conditions: CRL2098 osteosarcoma cells, drug combinations, stronger effect = higher value;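 note: cells exposed for 96 h before readout; 0% = vehicle DMSO and 100% = killing by high DMSO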
[9] = growth inhibition, single agents and combos, HD-MB03, cell-based, BGB or cisplatin IC20 combos, synergistic combos for chromothripsis tumors (AID 1671455; in the data active = inhibition above about 83%;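 note: 0% = vehicle DMSO and 100% = high DMSO as cytotoxic control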); conditions: HD-MB03 medulloblastoma cells, stronger effect = higher value
[10] = growth inhibition, single agents and combos, UWB1.289, cell-based, BGB or cisplatin combos, synergistic combos for chromothripsis tumors (AID 1671456); conditions: UWB1.289 ovarian carcinoma cells, stronger effect = higher value;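 note: cells exposed to compound for four days; 0% = vehicle DMSO and 100% = killing by high DMSO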
[11] = growth inhibition, single agents and combos, LFS_MB_2R, cell-based, cisplatin combos, synergistic combos for chromothripsis tumors (AID 1671457); conditions: LFS_MB_2R medulloblastoma cells, stronger effect = higher value;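 note: cells exposed to compound for four days before readout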
[12] = growth inhibition, MDA-MB-436, cell-based, BGB or cisplatin combos, synergistic combos for chromothripsis tumors (AID 1671458; call rule not given here;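 note: cells exposed for 96 hours; 0% = vehicle DMSO and 100% = killing by high DMSO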); conditions: MDA-MB-436 breast carcinoma growth inhibition, drug combinations, stronger effect = higher value
[13] = UWB1.289_BRCA1 ovarian cancer growth, cell-based, BGB or cisplatin combinations (AID 1671459); conditions: UWB1.289 BRCA1 ovarian carcinoma, drug combinations, stronger effect = higher value
[14] = drug combination toxicity in non-malignant astrocytes – cell-based, BGB or cisplatin IC20 combos, cytotoxicity control for chromothriptic childhood tumor combination screen (AID 1671460); conditions: Human astrocytes, viability inhibition, drug combinations, at 0.5 µM, stronger effect = higher value;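 note: cells exposed to compounds for 96 hours before viability readout; 0% = vehicle and 100% = killing control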
[15] = BT084 cell growth, single and combined drugs, ICGC_MB145, cisplatin and BGB IC40 combos (AID 1671461); conditions: BT084 medulloblastoma cells, drug combinations, stronger effect = higher value;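 note: cells exposed to drugs for 96 hours; 0% = vehicle DMSO and 100% = high DMSO full killing control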
[16] = RCMB18 cell growth, single agent and combined, cisplatin and BGB IC40 combos (AID 1671462); conditions: RCMB18 medulloblastoma cells, stronger effect = higher value;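 note: cells exposed to compound for four days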
[17] = CRL1545 cell growth, single agent and combined, cisplatin and BGB IC20 combos (AID 1671464); conditions: CRL1545 osteosarcoma cells, stronger effect = higher value;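 note: cells exposed to compound for 96 hours before readout; 0% = vehicle DMSO and 100% = high DMSO killing control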
[18] = compounds altering viability of human ES cells (AID 493140; call rule not given here;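 note: cells exposed to compounds for four days before counting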); conditions: human embryonic stem cell survival screen; stronger effect = higher value
[19] = P. berghei load reduction in hepatocytes – cell-based, HepG2, luciferase luminescence, HepG2 viability, primary screen (AID 624349; in the data active = parasite load remaining mostly below about 12%, no sharp cut-off; inactive = mostly above about 10%;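 note: 100% = mean of DMSO negative control wells on the same plate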); conditions: P. berghei liver stage in HepG2, luciferase luminescence, concentration not given here; parasite load remaining: stronger effect = lower value; viability: measured here: HepG2 viability without parasites
[20] = stronger effect = lower value, cell number ratio, induced over uninduced
[21] = measured here: relative caspase fold change +Dox/-Dox
[22] = measured here: total cells with miR-34 induction, stronger effect = lower value
[23] = measured here: total cells without miR-34 induction
[24] = MELAS cybrid survival, CellTiter-Glo 48 h, stronger effect = higher value
[25] = Rieske KO mouse fibroblast survival, CellTiter-Glo 72 h
[26] = measured here: combination with BGB IC40, at 0.05 µM
[27] = measured here: with BGB IC20 combination, at 0.5 µM
[28] = measured here: with cisplatin IC20 combination, at 0.5 µM
[29] = measured here: combination with cisplatin, at 0.5 µM
[30] = measured here: combination with cisplatin, at 5 µM

CN(C)CC(=O)Nc1ccc2[nH]c(=O)c3ccccc3c2c1
fold change [1, 20]: 0.941 (inactive) and 0.916 (inactive)
fold change [1, 21]: 0.694 and 0.571
cell count [1, 22]: 5000 and 7760
cell count [1, 23]: 5310 and 8470
z-score [2, 24]: -0.15 (inactive) and -0.352 (inactive)
z-score [2, 25]: -0.197 and 0.819
inhibition ([3]; at 0.5 µM, stronger effect = higher value): -18.5% (inactive) and -17% (inactive) and -7.46% (inactive)
inhibition ([3]; measured here: combination with BGB IC20, at 0.005 µM): 12.4% and -8.96% and -31.5%
inhibition ([3]; measured here: combination with BGB IC40, at 0.005 µM): -19.5% and -21.6% and -39.4%
inhibition [3, 26]: -14.8% and -27.5% and -40.5%
inhibition ([3]; measured here: combination with cisplatin, at 0.5 µM, stronger effect = higher value): -45.3% and -39.5% and -30.4%
inhibition ([3]; measured here: combination with cisplatin, at 5 µM, stronger effect = higher value): 4.17% and -17.8% and -4.6%
inhibition ([4]; BGB combo, at 5 µM): 7.32% and -6.67% and -9.33%
inhibition ([4]; at 0.5 µM): 6.02% (inactive) and -1.05% (inactive) and -19% (inactive)
inhibition ([4]; cisplatin combo, at 5 µM): 17.1% and 1.58% and -10.8%
inhibition [4, 27]: -3% and -3.63% and -21.1%
inhibition [4, 28]: 16.9% and 5.73% and -18.5%
inhibition ([4]; single agent, at 5 µM): 15.5% and 10.2% and 30.1%
inhibition ([5]; BGB IC20 combo, at 0.005 µM): -13.3% and -2.95% and -7.79%
inhibition ([5]; BGB IC40 combo, at 0.005 µM): -17% and -47.2% and -17.2%
inhibition ([5]; BGB IC40 combo, at 0.05 µM): -0.058% and 4.16% and -0.711%
inhibition ([5]; at 0.5 µM): -28.4% (inactive) and -20.4% (inactive) and -5.86% (inactive)
inhibition ([5]; cisplatin combo, at 0.05 µM): -2.85% and 1.48% and -4.33%
inhibition ([5]; cisplatin combo, at 0.5 µM): -27.2% and -5.09% and 16.6%
inhibition ([5]; cisplatin combo, at 5 µM): -20% and -21% and -0.405%
inhibition ([5]; measured here: 5 uM single agent, at 5 µM): -18.7% and -14.3% and -10.6%
inhibition ([6]; at 0.5 µM): -13.8% (inactive) and -13.5% (inactive) and -14% (inactive)
inhibition [6, 26]: -3.83% and -23.1% and -25.7%
inhibition [6, 29]: 0.486% and -10.2% and -9.3%
inhibition [6, 30]: -18.1% and 3.23% and -15.4%
inhibition ([7]; at 0.5 µM): -2.64% (inactive) and 6.11% (inactive) and -9.79% (inactive)
inhibition ([7]; measured here: with BGB IC20, at 0.5 µM): -8.36% and -5.68% and -25.9%
inhibition ([7]; measured here: with BGB IC20, at 5 µM): -24.1% and 8.44% and -2.25%
inhibition ([7]; measured here: with cisplatin IC20, at 0.5 µM): -8.52% and 5.14% and 3.46%
inhibition ([7]; measured here: with cisplatin IC20, at 5 µM): -29.8% and -39.5% and -46.8%
inhibition ([7]; single agent, at 5 µM): 1.63% and -7.42% and 3.8%
inhibition ([8]; at 0.5 µM): -36.8% (inactive) and -23.4% (inactive) and -51.4% (inactive)
inhibition ([8]; measured here: combination with BGB at IC20, at 0.5 µM): -71.3% and -23.5% and -26.5%
inhibition ([8]; measured here: combination with cisplatin at IC20, at 0.5 µM): -19% and -5.62% and -82%
inhibition ([9]; at 0.5 µM): -0.31% (inactive) and -9.88% (inactive) and -18.4% (inactive)
inhibition ([9]; measured here: combo with BGB at IC20, at 0.5 µM): 0.82% and -0.47% and -22%
inhibition ([9]; measured here: combo with cisplatin at IC20, at 0.5 µM): -8.4% and -20.4% and -29.9%
inhibition ([10]; at 0.5 µM): 3.12% (inactive) and 0.71% (inactive) and -1.11% (inactive)
inhibition ([10]; measured here: inhibition with BGB combination, at 0.05 µM): -1.46% and -11.5% and -12.3%
inhibition ([10]; measured here: inhibition with cisplatin combination, at 0.05 µM): -5.87% and -5.94% and -12.4%
inhibition ([11]; at 0.5 µM): -1.17% (inactive) and -17.8% (inactive) and -26.4% (inactive)
inhibition [11, 29]: -1.41% and -14.7% and -24.5%
inhibition [11, 30]: -64% and -69.6% and -24.6%
inhibition ([12]; at 0.5 µM): -4.41% (inactive) and -15.5% (inactive) and -5.43% (inactive)
inhibition ([12]; measured here: BGB combination, at 0.5 µM): -3.67% and -13.7% and -14%
inhibition ([12]; measured here: BGB combination, at 5 µM): -15.9% and -32.7% and -34.6%
inhibition ([12]; measured here: cisplatin combination, at 0.5 µM): -8.29% and -33% and -6.83%
inhibition ([12]; measured here: cisplatin combination, at 5 µM): -17.2% and -39.2% and -6.55%
inhibition ([13]; BGB combination, concentration series, at 5 µM): -7.67% and -9.61% and 17%
inhibition ([13]; at 0.5 µM): 1.59% (inactive) and -0.05% (inactive) and -1.7% (inactive)
inhibition ([13]; cisplatin combination, concentration series, at 5 µM): 16.4% and 6.78% and -0.772%
inhibition [14]: 0.7% (inactive) and -7.07% (inactive) and 10.3% (inactive)
inhibition ([14]; measured here: combo with BGB IC20): -4.06% and -11% and -10.6%
inhibition ([14]; measured here: combo with cisplatin IC20): 6.3% and -10.6% and 20.9%
inhibition ([15]; at 0.5 µM): -5% (inactive) and -17.7% (inactive) and -25% (inactive)
inhibition ([15]; cisplatin combination, at 0.5 µM): -11% and 0.828% and -68.7%
inhibition ([15]; cisplatin combination, at 5 µM): -4.17% and -13.1% and -46%
inhibition ([15]; measured here: BGB IC40 combination 0.05 uM, at 0.05 µM): 25% and 2.93% and -19.8%
inhibition ([15]; single agent, at 5 µM): -11.5% and -8.61% and -15%
inhibition ([16]; at 0.5 µM): -10.8% (inactive) and -26% (inactive) and -30.1% (inactive)
inhibition ([16]; cisplatin combo, at 5 µM): -47.6% and -22.2% and -34.1%
inhibition ([16]; measured here: BGB IC40 combination, at 0.05 µM): 1.7% and -24.6% and -7.83%
inhibition [16, 29]: -0.146% and -31.4% and -63.1%
inhibition ([16]; single agent, at 5 µM): -17.1% and -32.1% and -45.8%
inhibition ([17]; at 0.5 µM): -19.1% (inactive) and 4.9% (inactive) and -4.49% (inactive)
inhibition [17, 27]: -45.9% and 5.19% and -19.6%
inhibition [17, 28]: -8.03% and 2.6% and 1.49%
inhibition ([17]; single agent, at 0.05 µM): 18.8% and -30.7% and 29.1%
inhibition ([17]; single agent, at 5 µM): -20.3% and -21.7% and -53.8%

O=C(O)C(O)C(O)C(O)C(O)C(=O)O (stereo not given) (tested in a mixture with another compound)
survival [18]: 5.33 (inactive)
parasite load remaining [19]: 114% (inactive)
viability [19]: 71.7%
fold change [1, 20]: 0.895 (inactive)
fold change [1, 21]: 0.792
cell count [1, 22]: 8860
cell count [1, 23]: 9910
z-score [2, 24]: -1.4 (inactive)
z-score [2, 25]: -0.918

O=C1OC(CN2CCOCC2)CN1N=Cc1ccc([N+](=O)[O-])o1 (stereo not given)
survival [18]: 5.92 (inactive)
fold change [1, 20]: 0.85 (inactive)
fold change [1, 21]: 1.96
cell count [1, 22]: 8420
cell count [1, 23]: 9900
z-score [2, 24]: -0.512 (inactive)
z-score [2, 25]: -0.452

O=C1OC(C(O)CO)C(O)=C1O (stereo not given)
fold change [1, 20]: 1.03 (inactive)
fold change [1, 21]: 1.05
cell count [1, 22]: 8100
cell count [1, 23]: 7850
z-score [2, 24]: 0.0982 (inactive)
z-score [2, 25]: -0.298

Cc1cc(C=Cc2ccc3cc(N(C)C)ccc3[n+]2C)c(C)n1-c1ccccc1
survival [18]: 2.17 (inactive)
parasite load remaining [19]: 0.11% (inactive)
viability [19]: 48.8%
fold change [1, 20]: 1.3 (inactive)
fold change [1, 21]: 1.04
cell count [1, 22]: 2390
cell count [1, 23]: 1840
z-score [2, 24]: 0.882 (inactive)
z-score [2, 25]: 0.984
